# Screening data deposited in PubChem by Broad Institute.
# The entries come from a sample that favours hits as a whole.
# BJeLR viab HTS: lowers viability of BJeLR cells. BJeLR fibroblasts viability, CellTiterGlo ATP luminescence, 48 h; HRASV12, hTERT and SV40 LT/ST transformed. viability loss activity score, % (no concentration beside the values). 30,000 compounds, 0.64% hits; in the data active means viability loss activity score above about 50%; inconclusive means no clear call, values can overlap the other calls; inactive means below about 35%;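 further: higher score means fewer live cells and less ATP luminescence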
# MITF inhib: MITF inhibition | TRPM1 promoter luciferase, luminescence, 24 h | inhibition, % (test concentration not listed) | 37,000 compounds, 0.28% hits; in the data active means inhibition above about 85%; inconclusive means no clear call, values can overlap the other calls; inactive means below about 68%;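 further: human melanocyte line stably carrying TRPM1 promoter luciferase reporter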
# Hedgehog inh: Sonic Hedgehog pathway inhibition | inhibition, % (test concentration not listed) | AID 2313 | Shh-LIGHT2 Gli-luciferase reporter, 30 h | 22,000 compounds, 2.1% hits;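 active means mean inhibition across valid replicates above about 65%, limit read from the data; inconclusive means mean under the limit, yet half or more replicates past it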;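 further: pathway switched on by Shh-conditioned medium diluted 1 in 25 in low serum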
# Active calls of the source: *; ? = inconclusive; / = no result shown.
SMILES,BJeLR viab HTS,MITF inhib,Hedgehog inh
Cc1ccc(-n2c3c(cc(C(=O)NCCCN4CCOCC4)c2=O)C(=O)CCC3)cc1,/,7.6,/
COc1ccc(CN(C)C[C@@H]2Oc3ccc(NC(=O)Nc4cccc5ccccc45)cc3CC(=O)N([C@@H](C)CO)C[C@@H]2C)cc1,/,-7.9,68.6*
CC(NC(=O)c1cccc(C(=O)NC(C)c2ccccc2)c1)c1ccccc1 (stereo unspecified),1.7,/,/
CC[C@]1(O)C[C@H]2CN(CCc3c([nH]c4ccccc34)[C@@](C(=O)OC)(c3cc4c(cc3OC)N(C=O)[C@H]3[C@@](O)(C(=O)OC)[C@H](OC(C)=O)[C@@]5(CC)C=CCN6CC[C@]43[C@@H]65)C2)C1,60.6*,38.0,70.8*
S=C1NCN(Cc2ccccc2)CN1Cc1ccccc1,-2.0,/,/
C[C@@H]1O[C@@H](O[C@H]2[C@@H]3C=CO[C@@H](O[C@@H]4O[C@H](CO)[C@@H](O)[C@H](O)[C@H]4O)[C@@H]3[C@@]3(CO)O[C@@H]23)[C@H](OC(=O)/C=C/c2ccc(O)cc2)[C@H](O)[C@H]1O,/,/,65.5*
C/C(CCc1oc2ccccc2c1-c1ccc(C)o1)=N\O,0.9,0.4,/
O=C(Nc1ccc(NC(=O)c2ccccc2O)cc1)c1ccc(Cl)cc1,-4.2,-11.0,96.8*
COc1ccc(-c2c(C#N)c(SCC(=O)c3ccccc3)nc3c2C(=O)CC(C)(C)C3)cc1,0.4,/,/
C[C@H]1CN([C@@H](C)CO)C(=O)c2cccc(NC(=O)C3CC3)c2O[C@@H]1CN(C)S(=O)(=O)c1ccc(Cl)cc1,2.8,-0.4,7.1
COC(=O)C1=C(C)Nc2ncnn2C1c1ccccc1[N+](=O)[O-] (stereo unspecified),/,-3.1,/
Cn1c(-c2ccc(Cl)cc2)cs/c1=N\C(=S)NCCc1ccccc1,2.9,3.7,91.1*
Cn1nnnc1SCC(=O)Nc1ccc([N+](=O)[O-])cc1,/,-11.1,/
CCN(CC)c1ncc2c(=S)[nH]c(=S)[nH]c2n1,2.5,0.4,2.2
C[C@@H]1CN([C@@H](C)CO)C(=O)Cc2cc(NC(=O)Nc3ccc(C(F)(F)F)cc3)ccc2O[C@@H]1CN(C)C(=O)Nc1ccc2c(c1)OCO2,/,54.7,82.6*
CC(C)(C)c1ccc(N2C(=O)CCC2=O)cc1,6.8,-17.0,-64.4
COc1cc([C@@H]2c3cc4c(cc3[C@@H](O[C@@H]3O[C@@H]5CO[C@@H](C)O[C@H]5[C@H](O)[C@H]3O)[C@H]3COC(=O)[C@H]23)OCO4)cc(OC)c1O,15.1,37.6,-11.1
COc1ccccc1-c1c(C)nn2c(NCC(OC)OC)cc(C)nc12,-0.2,/,/
COc1cc([C@@H]2c3cc4c(cc3[C@H](O)[C@H]3COC(=O)[C@H]23)OCO4)cc(OC)c1OC,54.2*,60.9,91.1*
Cc1ccc(-c2nc(Nc3cccc(C(F)(F)F)c3)sc2CC(=O)O)cc1,-3.0,/,/
COc1cc2c(c(O)c1OC)C(=O)CC(c1ccc(O)cc1)O2 (stereo unspecified),-1.6,-19.2,33.0
Cc1cc(C)c2c(=O)n(CC(=O)NCCc3ccc(Cl)cc3)sc2n1,0.1,/,/
COc1ccc(CN(C)C[C@H]2Oc3ccc(NC(=O)Nc4cccc5ccccc45)cc3CC(=O)N([C@@H](C)CO)C[C@H]2C)cc1,/,4.4,-0.7
CC(=O)[C@@]1(O)CC[C@H]2[C@@H]3C[C@H](C)C4=CC(=O)C=C[C@]4(C)[C@@]3(F)[C@@H](O)C[C@@]21C,-12.8,-35.7,66.7*
C[C@@H]1CN([C@@H](C)CO)C(=O)c2cc(NC(=O)C3CC3)ccc2O[C@H]1CN(C)S(=O)(=O)c1ccc(Cl)cc1,-4.0,-10.9,66.8*
SMILES,BJeLR viab HTS,MITF inhib,Hedgehog inh
COC(=O)c1cc(C(=O)NCc2ccccc2OC)cc([N+](=O)[O-])c1,/,-2.6,/
C[C@H](CO)N1C[C@H](C)[C@H](CN(C)S(=O)(=O)c2cn(C)cn2)Oc2ccc(NC(=O)NC3CCCCC3)cc2CC1=O,/,-10.5,77.1*
Cc1noc(C)c1S(=O)(=O)N(C)C[C@@H]1Oc2ccc(NC(=O)C3CC3)cc2CC(=O)N([C@H](C)CO)C[C@@H]1C,/,-11.1,69.7*
Cc1cc(Cl)ccc1OC(C)C(=O)Nc1cccc(C(=O)O)c1 (stereo unspecified),/,-52.7,/
C[C@H]1CN([C@@H](C)CO)C(=O)c2cccc(NC(=O)C3CCOCC3)c2O[C@H]1CN(C)S(=O)(=O)c1ccc(Cl)cc1,-0.8,-7.0,84.2*
COc1cc2c(c(N)c1OC)C(=O)/C(=C/c1cc(C)c(O)c(C)c1)C2,22.3,-1.1,84.4*
CCCCNc1c(C(=O)OCC)c(C)nc2c1cnn2CC,79.9*,-22.6,-33.8
CC(C)(C)c1ccc(C(=O)Nc2ccc(NC(=O)c3ccccc3F)cc2)cc1,2.5,9.5,15.3
Cc1cc(C(=O)Nc2cccc3c2O[C@@H](CN(C)S(=O)(=O)c2ccc(Cl)cc2)[C@H](C)CN([C@H](C)CO)C3=O)n(C)n1,-1.2,-4.4,-13.5
Cc1ccc(NC(=O)CSc2nnnn2C)c(C)c1,/,-29.2,/
Cn1c(C(=O)N2CCN(c3ccccc3F)CC2)cc2c(=O)[nH]c3ccccc3c21,-1.3,/,/
C[C@@H]1C[C@H]2[C@@H]3CCC4=CC(=O)C=C[C@]4(C)[C@@]3(F)[C@@H](O)C[C@]2(C)[C@@]1(O)C(=O)CO,-7.3,-31.6,17.8
O=C(CSc1nc2ccccc2s1)Nc1ccccc1C(=O)c1ccccc1,/,23.3,/
C[C@@H]1O[C@@H](O[C@H]2[C@@H]3C=CO[C@@H](O[C@@H]4O[C@H](CO)[C@@H](O)[C@H](O)[C@H]4O)[C@@H]3[C@@]3(CO)O[C@@H]23)[C@H](O)[C@H](O)[C@H]1OC(=O)/C=C/c1ccccc1,/,/,-3.0
C[C@H](CO)N1C[C@H](C)[C@H](CN(C)S(=O)(=O)c2ccc(Cl)cc2)Oc2c(NC(=O)C3CC3)cccc2C1=O,-0.2,6.3,97.9*
O=c1c2ccccc2ncn1Cc1ccc(F)cc1,-3.2,/,/
C[C@@H]1CN([C@@H](C)CO)C(=O)c2cccc(NC(=O)Nc3ccccc3)c2O[C@H]1CN(C)Cc1ccc(C(F)(F)F)cc1,7.6,39.6,73.7*
N#C/C(=C(\O)c1ccc(C(=O)c2ccccc2)cc1)c1nc2ccccc2s1,3.2,30.9,96.5*
C[C@]12CCC3c4ccc(OS(=O)(=O)O)cc4CCC3C1CC[C@H]2O (stereo partly specified),-4.6,6.0,6.2
CCOC(=O)c1cnc2c(C)c(C)ccc2c1NCCN(C)C,/,-33.0,/
CCCc1cc(=O)oc2c(C)c3oc(C)c(C)c3cc12,-2.9,/,/
